This note sets out measurements from PubChem BioAssay (Tox21).

The source made the active and inactive calls. Unless noted, calls come from the whole dose curve.
% is set by controls: 0 for no effect and ±100 for the full control effect.

For one assay, the system named is thyroid hormone receptor (rat, GH3 cells). Description: qHTS assay to identify small molecule agonists of the thyroid receptor (TR) signaling pathway (AID 743066). The following applies: GH3.TRE-Luc cells, TR agonist luciferase, 24 h; series mostly up to 83.9 µM; activation: at the top concentration. Background: Quantitative high-throughput screening tests each substance at several concentrations.
As for `O=C1C(=O)c2cccc3cccc1c23`, the “activation” value was -1.89% (inactive).
As for `Clc1cc(C(Cl)(Cl)Cl)cnc1Cl`, the “activation” value was 1.06% (inactive).
As for `c1cc2ccc3cccc4ccc(c1)c2c34`, the “activation” value was -2.42% [at 95.2 µM] (inactive).
For the molecule `IC(I)=C(I)I`, the “activation” value was 0.685% (inactive).

The target in another assay is Estrogen receptor (Homo sapiens) (UniProt P03372). The assay can be described thus: qHTS assay to identify small molecule antagonists of the estrogen receptor alpha (ER-alpha) signaling pathway (AID 743069; active = well fitted curve in the direction sought with a large enough effect in the signal ratio in the repeat runs, not every such curve was filed as active; inconclusive = weak or mixed curves, or effect the other way; inactive = no such curve, though single readings can be large or run the other way; the % refers to the signal ratio; note: potency is the fitted concentration of half-maximal effect). To be noted: HEK293 ER-alpha-UAS-bla, beta-lactamase ratio, antagonist mode; series mostly up to 69.4 µM; activity, negative = inhibition: at the top concentration. In outline: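 Screening used a UAS-driven beta-lactamase reporter integrated into HEK293 cells expressing ER-alpha, stimulated with 17beta-estradiol alongside test compounds over 18 hr at 37C; signal came from LiveBLAzer B/G FRET fluorescence.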
Sequence of Estrogen receptor (Homo sapiens) (P03372 whole entry, looked up): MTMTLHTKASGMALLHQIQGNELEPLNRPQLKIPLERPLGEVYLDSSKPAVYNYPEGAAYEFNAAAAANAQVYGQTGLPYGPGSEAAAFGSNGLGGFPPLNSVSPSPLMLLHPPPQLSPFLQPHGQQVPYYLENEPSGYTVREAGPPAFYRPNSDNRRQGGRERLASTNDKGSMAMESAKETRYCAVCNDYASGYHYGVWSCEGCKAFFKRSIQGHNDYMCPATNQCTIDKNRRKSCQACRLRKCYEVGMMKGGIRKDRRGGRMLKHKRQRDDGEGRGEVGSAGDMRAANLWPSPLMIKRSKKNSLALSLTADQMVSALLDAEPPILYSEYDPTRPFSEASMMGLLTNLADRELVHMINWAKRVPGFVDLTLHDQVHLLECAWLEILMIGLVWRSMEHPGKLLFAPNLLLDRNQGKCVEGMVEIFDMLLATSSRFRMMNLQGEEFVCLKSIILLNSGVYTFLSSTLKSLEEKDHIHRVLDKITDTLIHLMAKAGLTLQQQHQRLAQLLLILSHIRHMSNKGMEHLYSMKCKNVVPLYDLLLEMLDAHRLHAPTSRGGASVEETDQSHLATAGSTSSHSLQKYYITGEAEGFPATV
As for `CN1C(=O)C(O)N=C(c2ccccc2)c2cc(Cl)ccc21` (stereo not drawn), the “activity, negative = inhibition” value is -8.56% (inactive).
Regarding `O=S(=O)(O)C(F)(F)C(F)(F)C(F)(F)C(F)(F)F`, the “activity, negative = inhibition” value was 19.7% [at 79.1 µM] (inactive).
Consider `ClP(Cl)(Cl)(Cl)Cl`, for which the “activity, negative = inhibition” value was -9.79% [at 79.1 µM] (inactive).
The same measure, in the same setting: as for `N#CCC#N`, the figure is 31.2% (inactive).
The same measure, in the same setting: the value for `NC(=O)C(Cl)(Cl)Cl` was 6.04% [at 79.1 µM] (inactive); that for `CCCN(CC1CC1)c1c([N+](=O)[O-])cc(C(F)(F)F)cc1[N+](=O)[O-]` was -9.8% (inactive); that for `COc1nn(CSP(=S)(OC)OC)c(=O)s1` was -26.9% (inactive).
Turning to `O=C(CCl)c1ccc(Cl)cc1Cl`, the “activity, negative = inhibition” value was -24.7% (inactive).
Regarding `O=C(CBr)c1ccccc1`, the “activity, negative = inhibition” value is -5.77% [at 79.1 µM] (inactive).
As for `O=C1NCN(c2ccccc2)C12CCN(CCCOc1ccc(F)cc1)CC2`, the Potency is 10.7 µM [inconclusive] (active).
As for `O=C(Nc1ccccc1)Nc1ccnc(Cl)c1`, the Potency was 13.8 µM [inconclusive] (active).
With `COCCOCCO`, the “activity, negative = inhibition” value was -17.4% (inactive).
As to `CC1(C)CCC(Cc2ccc(Cl)cc2)C1(O)Cn1cncn1` (stereo not drawn), the Potency was 61.6 µM [inconclusive] (active).
On to `C[N+](C)(C)CCCl`, for which the “activity, negative = inhibition” value was 11.3% [at 79.1 µM] (inactive).
`CC(C)(OO)c1ccccc1`: the “activity, negative = inhibition” value was 15.1% (inactive).
The same measure, in the same setting: the value for `O=C1C(=O)c2cccc3cccc1c23` was -84% (inactive).

Tested on in another assay: not listed separately
Description: qHTS assay to identify small molecule antagonists of the estrogen receptor alpha (ER-alpha) signaling pathway - cell viability counter screen (AID 743074). Note: nearly all actives have a fitted effect of over 45% in size. Note: potency is the fitted concentration of half-maximal effect. The following applies: ERalpha-bla HEK293 viability, CellTiter-Glo luminescence, 18 h; series mostly up to 69.4 µM; activity, negative = cytotoxicity: at the top concentration.
In the case of `CC(C)(CCl)C(=O)Cl`, the “activity, negative = cytotoxicity” value is -21.9% (inactive).
On to `CN1C(=O)C(O)N=C(c2ccccc2)c2cc(Cl)ccc21` (stereo not drawn), for which the Potency entry was “inactive”.
As to `CC(=O)c1cc2c(cc1C)C(C)(C)C(C)CC2(C)C` (stereo not drawn), the “activity, negative = cytotoxicity” value is 17% (inactive).
With `ClP(Cl)(Cl)(Cl)Cl`, the “activity, negative = cytotoxicity” value was -8.4% [at 79.1 µM] (inactive).
On the same count and under the same terms, the value for `N#CCC#N` was -19.7% (inactive).
The same measure, in the same setting: the value for `NC(=O)C(Cl)(Cl)Cl` was 17% [at 79.1 µM] (inactive); that for `CCCN(CC1CC1)c1c([N+](=O)[O-])cc(C(F)(F)F)cc1[N+](=O)[O-]` was 11.6% (inactive).
In the case of `CCCCC(O)(Cn1cncn1)c1ccc(Cl)cc1Cl` (stereo not drawn), the “activity, negative = cytotoxicity” value was -24.7% (inactive).
With `O=C(CCl)c1ccc(Cl)cc1Cl`, the Potency is 38.9 µM (active).
`O=C1c2ccccc2C(=O)C1C(=O)C(c1ccccc1)c1ccccc1`: the “activity, negative = cytotoxicity” value was 12.1% (inactive).
As for `O=C(CBr)c1ccccc1`, the “activity, negative = cytotoxicity” value is 2.82% [at 79.1 µM] (inactive).
In the case of `O=C1NCN(c2ccccc2)C12CCN(CCCOc1ccc(F)cc1)CC2`, the “activity, negative = cytotoxicity” value is 10.5% (inactive).
Consider `O=C(Nc1ccccc1)Nc1ccnc(Cl)c1`, for which the “activity, negative = cytotoxicity” value was -12.1% (inactive).
For `CC1(C)CCC(Cc2ccc(Cl)cc2)C1(O)Cn1cncn1` (stereo not drawn), the “activity, negative = cytotoxicity” value is -15.6% (inactive).
As to `OC(c1ccc(Cl)cc1)(c1ccc(Cl)cc1)c1cccnc1`, the “activity, negative = cytotoxicity” value is -19.4% (inactive).
Consider `O=C(O)C1(c2ccc3c(c2)OC[C@H](Cc2ccc(-c4ccccc4)cc2)[C@H]3O)CCCC1`, for which the Potency is 54.9 µM (active).
Turning to `CCOP(=S)(OCC)Oc1cc(Cl)c(Br)cc1Cl`, the “activity, negative = cytotoxicity” value was 13.7% (inactive).
On to `C[N+](C)(C)CCCl`, for which the “activity, negative = cytotoxicity” value was 15.4% [at 79.1 µM] (inactive).
Still for that read-out and setting: as for `CC(C)(OO)c1ccccc1`, the figure is -3.25% (inactive); as for `Clc1cc(C(Cl)(Cl)Cl)cnc1Cl`, 19.6% (inactive).
Same read-out and setting: as for `IC(I)=C(I)I`, the figure is -24% (inactive).

The next assay has as its target Estrogen receptor (Homo sapiens) (UniProt P03372). Description: qHTS assay to identify small molecule agonists of the estrogen receptor alpha (ER-alpha) signaling pathway (AID 743075). Note: potency is the fitted concentration of half-maximal effect. To be noted: HEK293 ER-alpha-UAS-bla, beta-lactamase FRET ratio, 18 h; series mostly up to 70.1 µM; activation: at the top concentration.
Turning to `O=C(NC(=O)c1c(F)cccc1F)Nc1cc(Cl)c(Oc2ncc(C(F)(F)F)cc2Cl)c(Cl)c1`, the “activation” value is 9.59% (inactive).
`CN1C(=O)C(O)N=C(c2ccccc2)c2cc(Cl)ccc21` (stereo not drawn): the Potency entry was “inactive”.
As to `C=CC[C@]1(O)CC[C@H]2[C@@H]3CCC4=CC(=O)CCC4=C3C=C[C@@]21C`, the Potency is 1.69 µM [inconclusive] (active).
Consider `O=S(=O)(O)C(F)(F)C(F)(F)C(F)(F)C(F)(F)F`, for which the “activation” value is 11.6% [at 79.1 µM] (inactive).
On to `ClP(Cl)(Cl)(Cl)Cl`, for which the “activation” value was -2.37% [at 79.1 µM] (inactive).
As for `N#CCC#N`, the “activation” value is -1.48% (inactive).
In the case of `NC(=O)C(Cl)(Cl)Cl`, the “activation” value is 6.55% [at 79.1 µM] (inactive).
`CCCN(CC1CC1)c1c([N+](=O)[O-])cc(C(F)(F)F)cc1[N+](=O)[O-]`: the “activation” value is -5.58% (inactive).
Consider `CCCCC(O)(Cn1cncn1)c1ccc(Cl)cc1Cl` (stereo not drawn), for which the “activation” value is 8.43% (inactive).
Same read-out and setting: as for `COc1nn(CSP(=S)(OC)OC)c(=O)s1`, the figure is 14.9% (inactive); as for `O=C(CCl)c1ccc(Cl)cc1Cl`, 2.81% (inactive); as for `O=C(CBr)c1ccccc1`, -1.78% [at 79.1 µM] (inactive).
For the molecule `O=C1NCN(c2ccccc2)C12CCN(CCCOc1ccc(F)cc1)CC2`, the “activation” value is -3.18% (inactive).
Take `CO/C=C(/C(=O)OC)c1ccccc1COc1cccc(C(F)(F)F)n1`: the Potency was 1.38 µM [inconclusive] (active).
As to `O=C(Nc1ccccc1)Nc1ccnc(Cl)c1`, the “activation” value was 5.86% (inactive).
On the same count and under the same terms, the value for `COCCOCCO` was 2% (inactive); that for `CC1(C)CCC(Cc2ccc(Cl)cc2)C1(O)Cn1cncn1` (stereo not drawn) was 18% (inactive); that for `OC(c1ccc(Cl)cc1)(c1ccc(Cl)cc1)c1cccnc1` was 1.91% (inactive).
For `CCOP(=S)(OCC)Oc1cc(Cl)c(Br)cc1Cl`, the “activation” value is 0.982% (inactive).
On to `CN(C)c1ccc(N(C)C)cc1`, for which the “activation” value is -1.73% (inactive).
Regarding `O=S1(=O)OC(c2cc(Br)c(O)c(Br)c2)(c2cc(Br)c(O)c(Br)c2)c2ccccc21`, the “activation” value was 2.48% (inactive).
For `CC(C)(OO)c1ccccc1`, the “activation” value was 2.34% (inactive).
In the case of `O=C1C(=O)c2cccc3cccc1c23`, the “activation” value is 8.25% (inactive).
Regarding `Clc1cc(C(Cl)(Cl)Cl)cnc1Cl`, the “activation” value was -1.94% (inactive).
On the same count and under the same terms, the value for `c1cc2ccc3cccc4ccc(c1)c2c34` was 7.34% [at 79.1 µM] (inactive); that for `IC(I)=C(I)I` was 2.94% (inactive).

For another assay the target is unchanged. The assay can be described thus: qHTS assay to identify small molecule agonists of the estrogen receptor alpha (ER-alpha) signaling pathway using the BG1 cell line (AID 743079; active = well fitted activation curve with a large enough effect in the repeat runs; inconclusive = weak or mixed curves, or effect the other way; inactive = no such curve, though single readings can be large or run the other way; note: nearly all actives have a fitted effect of over 20% in size; note: potency is the fitted concentration of half-maximal effect). The following applies: BG1Luc4E2 cells, ERE-luciferase agonist, 22 h; series mostly up to 70.3 µM; activation: at the top concentration.
As for `C=CC[C@]1(O)CC[C@H]2[C@@H]3CCC4=CC(=O)CCC4=C3C=C[C@@]21C`, the Potency is 1.33 µM (active).
As to `O=S(=O)(O)C(F)(F)C(F)(F)C(F)(F)C(F)(F)F`, the “activation” value was 12.1% [at 95 µM] (inactive).
For `ClP(Cl)(Cl)(Cl)Cl`, the “activation” value was 8.95% [at 95 µM] (inactive).
As to `N#CCC#N`, the “activation” value is 9.07% (inactive).
Turning to `NC(=O)C(Cl)(Cl)Cl`, the Potency was 68.9 µM (active).
Turning to `CCCN(CC1CC1)c1c([N+](=O)[O-])cc(C(F)(F)F)cc1[N+](=O)[O-]`, the “activation” value was -0.115% (inactive).
Take `CO/N=C(/C(=O)OC)c1ccccc1COc1ccccc1C`: the “activation” value was -15.9% (inactive).
Turning to `COc1nn(CSP(=S)(OC)OC)c(=O)s1`, the “activation” value is 4% (inactive).
On to `O=C(CCl)c1ccc(Cl)cc1Cl`, for which the Potency result is “inactive”.
As for `O=C(CBr)c1ccccc1`, the Potency is 54.8 µM (active).
In the case of `COCCOCCO`, the “activation” value is 5.64% (inactive).
With `C[N+](C)(C)CCCl`, the “activation” value was 5.94% [at 95 µM] (inactive).
For `CC(C)(OO)c1ccccc1`, the “activation” value is 0.29% (inactive).
The same measure, in the same setting: the value for `O=C1C(=O)c2cccc3cccc1c23` was -12.6% (inactive); that for `Clc1cc(C(Cl)(Cl)Cl)cnc1Cl` was -6.47% (inactive); that for `c1cc2ccc3cccc4ccc(c1)c2c34` was 12% [at 95 µM] (inactive).
